Most compounds without a hit are left out; they make up all but 21% or so of the library.
CHX counter: Cycloheximide Counterscreen for Small Molecule Inhibitors of Shiga Toxin | cell reporter, cycloheximide protein synthesis inhibition counterscreen | max response, % | 300,000 tested, 12% active; in the data active means max response mostly above about 13%, no sharp cut-off; inactive means mostly below about 14%; further: read at 38.3 µM for the half of the compounds with a filed dose
NS1 function inh: qHTS Assay for Inhibitors of Influenza NS1 Protein Function | AID 2326, 2010 | 270,000 tested, 0.4% active | Potency, µM (titrated, usually from 46.1 µM); calls by dose curve; further: actives are rising curves; nearly all actives have a fitted effect of over 50% in size
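Compounds were scored for reversing the slow growth caused by influenza A NS1 in S. cerevisiae, measured by optical density at 600 nm. Assay medium contained 2% galactose at pH 6.0; NS1-free yeast of the same strain were the positive control.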
Sm TGR block: qHTS Assay for the Inhibitors of Schistosoma Mansoni Peroxiredoxins | Schistosoma mansoni thioredoxin glutathione reductase (TGR), Q962Y6 | purified TGR, DTNB reduction, TNB absorbance 405 nm | Potency, µM (doses to about 114 µM), most hits filed as inhibitors | 360,000 tested, 3% active | AID 485364, 2010; further: nearly all actives have a fitted effect of over 60% in size
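Kinetic colorimetric format: TGR-catalysed, NADPH-driven DTNB reduction monitored via TNB absorbance. Enzyme dispensed at 20 nM; compound exposure 15 min at room temperature before reaction start.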
Pf growth 96h: Primary qHTS for delayed death inhibitors of the malarial parasite plastid, 96 hour incubation. P. falciparum luciferase reporter growth, 96 h. Potency, µM (top dose mostly 28.7 µM), hits mostly inhibitors. 320,000 tested, 6.9% active. AID 504834, 2011
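Erythrocytes infected with luciferase-expressing P. falciparum were dispensed at 2% hematocrit and 0.05% parasitemia (final), then incubated with compounds 96 hours at 37 C in 5% CO2. Luminescence after detection reagent addition reported growth.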
Shiga inhibitor: A qHTS for Small Molecule Inhibitors of Shiga Toxin | Vero cells, Shiga toxin protein synthesis inhibition reporter | inhibition, % at 38.7 µM | 290,000 tested, 9.2% active; in the data active means inhibition mostly above about 28%, no sharp cut-off; inactive means mostly below about 43%
Pf growth 48h: Primary qHTS for delayed death inhibitors of the malarial parasite plastid, 48 hour incubation | AID 504832, 2011 | P. falciparum luciferase growth in erythrocytes, 48 h | Potency, µM (doses to about 28.7 µM), hits mostly inhibitors | 310,000 tested, 5.9% active
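Read-out is firefly luciferase luminescence from an integrated reporter in P. falciparum, so falling signal marks reduced parasite growth. Infected erythrocytes were at 2% hematocrit and 0.1% parasitemia (final) in Albumax-supplemented RPMI 1640.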
Hits are given with their value; - = inactive; ? = inconclusive; . = no result given. Unless noted, the call rests on the fitted dose curve; in most records, active means well fitted curve in the direction sought with a large enough effect; inconclusive means small, poorly fitted or top-dose-only effect, or another doubt; inactive means no such curve, though single readings can be large; an effect the other way counts as inactive or inconclusive.

SMILES	CHX counter	NS1 function inh	Sm TGR block	Pf growth 96h	Shiga inhibitor	Pf growth 48h
COc1ccc2oc(=O)c(-c3nnc(N)s3)cc2c1	18	.	-	?	45	-
CCN(CC)S(=O)(=O)c1ccc(C(=O)NCc2ccc3c(c2)cc(C)n3C)cc1	-	?	-	?	-	?
O=C(Nc1ccc2c(c1)OCCO2)c1ccc(Br)o1	42	-	-	-	91	-
CCCC(=O)NC(c1ccc(N(C)C)cc1)c1ccc2cccnc2c1O (configuration not stated)	-	-	-	-	-	6.6µM
O=C(CSc1ncn[nH]1)CSc1ncn[nH]1	-	.	40µM	-	-	?
Cc1ccc(OCC(=O)NNC(=O)C2CSC3(C)CCC(=O)N23)cc1 (configuration not stated)	.	.	-	-	.	-
Cc1ccc(S(=O)(=O)N2CCC(=O)N([C@H](COCc3ccc(C(F)(F)F)cc3)Cc3ccccc3)CC2)cc1	-	.	.	.	-	.
CCCNC(=O)CC1C(=O)N(Cc2ccccc2)C(C)c2nc3ccccc3n21 (configuration not stated)	-	-	-	-	-	-
O=C(COC(=O)/C=C/c1ccc2c(c1)OCO2)NC1CC1	-	-	-	-	-	-
Cc1ccc(NC(=O)CSc2nc(=O)n(CCN3CCOCC3)c3c2CCCC3)cc1	.	.	-	?	.	-
Cc1ccc(/C(N)=N/OC(=O)c2ccc3c(c2)OCO3)cc1	73.5	-	-	5.86µM	98.1	?
COc1cc(/C=C(\C#N)c2ccccn2)ccc1OCc1ccc(Cl)cc1	-	-	-	5.22µM	-	6.57µM
CCn1c(=O)n(CC)c2cc(N3CCCC3)c(NC(=O)c3cccc(OC)c3)cc21	-	-	?	0.738µM	-	?
Cc1ccc(S(=O)(=O)c2nc(-c3cccc(Br)c3)oc2N2CCCCCC2)cc1	.	.	-	.	.	.
CC(=O)c1ccc(NC(=O)C2CCN(S(=O)(=O)c3ccc4c(c3)N(C(C)=O)CCO4)CC2)cc1	-	-	-	?	-	?
CCOc1ccc(NC(=O)c2cnc3sc(N4CCOCC4)nn3c2=O)cc1	.	.	-	.	.	.
O=C(COC(=O)c1ccc(O)cc1O)c1ccc2c(c1)OCO2	76	-	-	-	92	-
CC1NC(=O)C(N)CNC(=O)C(C2CCN=C(N)N2)NC(=O)/C(=C/NC(N)=O)NC(=O)C(CNC(=O)CC(N)CCCN)NC1=O (configuration not stated)	-	.	.	.	-	.
CS(=O)(=O)NCCNc1ncc(C(F)(F)F)cc1Cl	-	.	-	-	-	?
Oc1ccc(/C=N/Nc2ccc3ccccc3c2)c(O)c1	30.7	.	44.7µM	?	44.3	?
NC(N)=NCCCC(NC(=O)c1ccccc1)C(=O)Nc1ccc([N+](=O)[O-])cc1 (configuration not stated)	.	.	-	9.28µM	.	?
O=C(NNC(=S)Nc1ccc(Br)cc1)c1ccccc1	23	-	-	?	-	-
COc1ccccc1/C=N/NC(=O)c1ccccc1Cl	-	.	-	-	-	-
CCOc1ccc(N2Cc3ncccc3C2=O)cc1	46.6	-	-	-	137.0	-
COc1sc(SC)cc1/C=N/NC(=O)c1ccncc1	-	-	-	-	-	-
SMILES	CHX counter	NS1 function inh	Sm TGR block	Pf growth 96h	Shiga inhibitor	Pf growth 48h
O=C(CSc1ncn[nH]1)NNC(=O)c1ccccc1	.	.	-	-	.	-
O=C(NC1=NCCS1)c1ccc2c(c1)C(=O)N(Cc1ccco1)C2=O	-	-	-	.	-	-
COC(=O)c1ccccc1NC(=O)Cn1c(=O)n(CCCC(=O)NCc2ccccc2OC)c(=O)c2ccccc21	.	.	-	.	.	.
COc1ccc(C2=NN(CN3C(=O)C(=O)c4ccccc43)C(c3cccc([N+](=O)[O-])c3)C2)cc1 (configuration not stated)	12.7	-	-	-	117.3	?
C/C(=N/NC(=O)CSc1nc2ccccc2n1C)c1ccco1	-	-	-	?	-	-
O=Cc1ccccc1OCc1nnsc1Cl	-	.	-	-	-	-
Cc1ccccc1CS(=O)(=O)c1cnc2ccccc2n1	-	-	-	.	-	14.7µM
O=C(Nc1ccc(-c2cn3cccnc3n2)cc1)c1ccccc1F	.	.	-	.	.	.

Source: PubChem (National Center for Advancing Translational Sciences (NCATS))
